Where “and” joins values, the source holds several entries; their conditions need not be identical. Identical values can stand only once. Results filed as inconclusive are left out. Entries that show only a call come without a potency. Calls of active or inactive are those of the source. The call rests on the fitted dose curve; in most records, active means well fitted curve in the direction sought with a large enough effect; inconclusive means small, poorly fitted or top-dose-only effect, or another doubt; inactive means no such curve, though single readings can be large; an effect the other way counts as inactive or inconclusive.
System: not listed separately
Experiment: Inducers of the Endoplasmic Reticulum Stress Response (ERSR) in human glioma: Validation (AID 504836)
Conditions: human glioma cells, ER stress response reporter; series mostly up to 38.3 µM
Procedure, shortened: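 Stably transfected U87-MG glioma cells carrying a GRP78-based luciferase sensor; 16 h compound incubation. Luminescence end-point read 10 min after Bright-Glo addition at room temperature.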

| Compound | outcome |
| --- | --- |
| COc1cc2nc(N3CCN(C(=O)C4COc5ccccc5O4)CC3)nc(N)c2cc1OC (stereo not given) | inactive |
| CN(C)CCC=C1c2ccccc2C=Cc2ccccc21 | inactive |
| CN1CC(=O)N/C1=N/C(=O)Nc1cccc(Cl)c1 | inactive |
| CN(C)CC/C=C1\c2ccccc2COc2ccccc21 | inactive |
| CCCC(CCC)C(=O)O | inactive |
| Cc1ccccc1N1C(=O)c2cc(S(N)(=O)=O)c(Cl)cc2NC1C (stereo not given) | inactive |
| Cc1cc2c(C(C)C)c(O)c(O)c(C=O)c2c(O)c1-c1c(C)cc2c(C(C)C)c(O)c(O)c(C=O)c2c1O | inactive |
| NC(=O)OCC(COC(N)=O)c1ccccc1 | inactive |
| Clc1ccc2c(c1)C(N1CCNCC1)=Nc1ccccc1O2 | inactive |
| CC(C)(C(=O)O)c1ccc(C(O)CCCN2CCC(C(O)(c3ccccc3)c3ccccc3)CC2)cc1 (stereo not given) | inactive |
| COc1cc(Cc2cnc(N)nc2N)cc(OC)c1OC | inactive |
| COc1cc2nc(N3CCN(C(=O)c4ccco4)CC3)nc(N)c2cc1OC | inactive |
| COc1cc2c(c(OC)c1OC)-c1ccc(OC)c(=O)cc1[C@@H](NC(C)=O)CC2 | inactive |
| O=C(c1ccc(OCCN2CCCCC2)cc1)c1c(-c2ccc(O)cc2)sc2cc(O)ccc12 | inactive |
| CSc1ccc2c(c1)N(CCC1CCCCN1C)c1ccccc1S2 (stereo not given) | inactive |
| CCCN(CCC)CCc1cccc2c1CC(=O)N2 | inactive |
| CN(C)C(=O)C(CCN1CCC(O)(c2ccc(Cl)cc2)CC1)(c1ccccc1)c1ccccc1 | inactive |
| CC(C)NCC(O)COc1ccc(CCOCC2CC2)cc1 (stereo not given) | inactive |
| O=c1c(O)c(-c2ccc(O)c(O)c2)oc2cc(O)cc(O)c12 | inactive |

| Compound | outcome |
| --- | --- |
| COC(=O)[C@H]1[C@H]2C[C@@H]3c4[nH]c5cc(OC)ccc5c4CCN3C[C@H]2C[C@@H](OC(=O)c2cc(OC)c(OC)c(OC)c2)[C@@H]1OC | inactive |
| CCOC(=O)c1ncn2c1CN(C)C(=O)c1cc(F)ccc1-2 | inactive |
| CN(C)c1nc(N(C)C)nc(N(C)C)n1 | inactive |
| CC(CN1c2ccccc2Sc2ccccc21)N(C)C (stereo not given) | inactive |
| CCCNCC(O)COc1ccccc1C(=O)CCc1ccccc1 (stereo not given) | inactive |
| NS(=O)(=O)c1cc2c(cc1Cl)NC=NS2(=O)=O | inactive |
| O=C1NC(=O)C(c2ccccc2)(c2ccccc2)N1 | inactive |
| OCCN(CCO)c1nc(N2CCCCC2)c2nc(N(CCO)CCO)nc(N3CCCCC3)c2n1 | inactive |
| CCOC(=O)C1=C(C)NC(C)=C(C(=O)OC)C1c1cccc(Cl)c1Cl (stereo not given) | inactive |
| CCN(CC)CCCC(C)Nc1ccnc2cc(Cl)ccc12 (stereo not given) | inactive |
| Oc1ccc(C2CNCCc3c2cc(O)c(O)c3Cl)cc1 (stereo not given) | inactive |
| Cc1c(OCC(F)(F)F)ccnc1CS(=O)c1nc2ccccc2[nH]1 (stereo not given) | inactive |
| Nc1ncn([C@@H]2O[C@H](CO)[C@@H](O)[C@H]2O)c(=O)n1 | inactive |
| CN1CCC(=C2c3ccccc3C=Cc3ccccc32)CC1 | inactive |
| Cn1ccc2cc3c(cc21)CCN3C(=O)Nc1cccnc1 | inactive |
| O=C1N=C(O)CN1/N=C/c1ccc(-c2ccc([N+](=O)[O-])cc2)o1 | inactive |
| CNCCCC1c2ccccc2C=Cc2ccccc21 | inactive |
| N=c1nc(N2CCCCC2)cc(N)n1O | inactive |

Target: Ubiquitin carboxyl-terminal hydrolase 1 (Homo sapiens) (UniProt O94782)
Sequence (O94782 whole entry, looked up): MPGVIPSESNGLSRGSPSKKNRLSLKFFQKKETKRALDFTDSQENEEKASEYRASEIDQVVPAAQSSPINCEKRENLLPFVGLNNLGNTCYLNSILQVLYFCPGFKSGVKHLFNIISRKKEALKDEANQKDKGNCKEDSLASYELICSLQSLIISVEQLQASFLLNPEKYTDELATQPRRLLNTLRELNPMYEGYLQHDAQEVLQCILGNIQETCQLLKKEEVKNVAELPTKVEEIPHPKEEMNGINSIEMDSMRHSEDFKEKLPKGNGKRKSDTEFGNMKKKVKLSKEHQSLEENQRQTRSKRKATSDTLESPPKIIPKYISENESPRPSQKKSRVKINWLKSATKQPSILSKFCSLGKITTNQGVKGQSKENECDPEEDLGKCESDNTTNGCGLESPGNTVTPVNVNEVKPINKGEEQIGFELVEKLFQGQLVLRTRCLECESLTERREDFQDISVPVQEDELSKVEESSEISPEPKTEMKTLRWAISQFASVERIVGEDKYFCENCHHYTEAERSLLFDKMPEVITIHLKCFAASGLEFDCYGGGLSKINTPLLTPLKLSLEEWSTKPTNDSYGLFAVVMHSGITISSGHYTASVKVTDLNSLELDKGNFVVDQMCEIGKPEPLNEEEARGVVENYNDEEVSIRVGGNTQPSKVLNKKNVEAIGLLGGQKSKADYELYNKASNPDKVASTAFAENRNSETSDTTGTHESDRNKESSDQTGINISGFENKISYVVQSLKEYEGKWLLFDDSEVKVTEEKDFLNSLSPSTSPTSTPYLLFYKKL
Experiment: Inhibitors of USP1/UAF1: Pilot qHTS (AID 504865); further: nearly all actives have a fitted effect of over 35% in size; further: potency means the concentration at half of the fitted maximal effect
Conditions: purified USP1/UAF1, Ub-rhodamine cleavage fluorescence; series mostly up to 114 µM
Procedure, shortened: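 USP1/UAF1 complex (1nM) preincubated with compound 15 min at room temperature, then Ub-Rho substrate (150nM final) added. Fluorescence read kinetically at 480/540 nm, 6 reads every 60 seconds. Buffer: 50mM HEPES pH 7.8, 0.5mM EDTA, 0.1 mg/ml BSA, 1mM TCEP, 0.01% Tween-20.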

| Compound | Potency |
| --- | --- |
| Clc1cccc(N2CCNCC2)c1 | inactive |
| Cc1cc2c(C(C)C)c(O)c(O)c(C=O)c2c(O)c1-c1c(C)cc2c(C(C)C)c(O)c(O)c(C=O)c2c1O | 22.4 µM (active) and 31.6 µM (active) and 10 µM (active) |
| COc1cc2c(c(OC)c1OC)-c1ccc(OC)c(=O)cc1[C@@H](NC(C)=O)CC2 | inactive |

— PubChem BioAssay (NCATS)
